PNC assembly inh = blocks assembly of the perinucleolar compartment. 3.1% of 140,000 active. PC3M PTB-GFP, PNC prevalence imaging, 16 h; hits give low values. AID 2417. activity change (PNC), negative = inhibition, % at 10 µM;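 active = readout at or below -70, meaning at least 70% loss of cells showing the perinucleolar compartment, a nuclear body marking cancer cells; inconclusive = readout between -30 and a set limit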;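 note: plate controls were DMSO wells for no effect and camptothecin positive control wells for full effect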
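Compounds are pinned in duplicate onto adhered PC3M cells stably expressing GFP-tagged PTB and incubated 16 h at 37 C. Cells are then fixed, nuclei stained with Hoechst, and PNC-positive cells counted.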
Lamin A splicing = LMNA splicing modulation; Potency, µM (series often up to 46.1 µM), for the others: at the highest dose ratio change, negative = inhibition, actives largely listed as inhibitors; 0.01% of 200,000 active; HeLa LMNA splicing GFP/RFP minigene ratio, 48 h; active = well fitted inhibition curve with a large enough effect in the signal ratio, with a control signal flat, not every such curve was filed as active; inconclusive = small, poorly fitted or top-dose-only effect, or effect the other way, or a change in a side signal; the % refers to the signal ratio; note: potency is the fitted concentration of half-maximal effect
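Read-out is the ratio of GFP to DsRed2 object intensity, acquired by 488 nm laser-scanning cytometry on HeLa lamin A-EGFP minigene reporter cells. Compound incubation 48 hrs at 37 °C in Opti-MEM with 2% FBS; DMSO 0.5% final.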
HPGD block = inhibitors of human 15-hydroxyprostaglandin dehydrogenase (HPGD). AID 894. Potency, µM, for the others: at the highest dose activity change, negative = inhibition, usual class: inhibitors. purified HPGD, NADH fluorescence kinetic, PGE2 substrate. 4.3% of 150,000 active; note: potency is the fitted concentration of half-maximal effect
Target sequence (P15428 whole entry, looked up): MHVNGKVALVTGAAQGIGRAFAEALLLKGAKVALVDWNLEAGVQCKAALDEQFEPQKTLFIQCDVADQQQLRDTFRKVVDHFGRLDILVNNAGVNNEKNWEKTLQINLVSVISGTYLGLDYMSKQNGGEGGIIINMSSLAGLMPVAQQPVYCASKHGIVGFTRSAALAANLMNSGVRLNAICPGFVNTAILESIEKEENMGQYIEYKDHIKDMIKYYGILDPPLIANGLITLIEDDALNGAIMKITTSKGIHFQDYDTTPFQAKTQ
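20 nM HPGD preincubated 15 min at room temperature with compound in 50 mM Tris-HCl pH 8, 0.01% Tween 20. Started with 1 mM NAD+ and 30 uM prostaglandin E2; NADH fluorescence (360/450 nm) read 5 times over 30-s intervals, last minus first.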
ALDH1A1 inh = blocks purified human ALDH1A1 activity; 7.3% of 220,000 active; P00352; Potency, µM (highest dose often 75.3 µM), for the others: top-dose activity, negative = inhibition, hits mostly inhibitors; Purified ALDH1A1, NADH fluorescence, propionaldehyde substrate; AID 1030;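 note: potency is the fitted concentration of half-maximal effect; plate controls were no enzyme wells and a reference inhibitor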
12-hLO inh = blocks human 12-lipoxygenase activity; P18054; purified 12-hLO, xylenol orange hydroperoxide absorbance; Potency, µM (highest dose often 57.1 µM), for the others: at the top dose activity change, negative = inhibition, hits mostly inhibitors; 0.12% of 150,000 active; active = well fitted inhibition curve with a large enough effect; inconclusive = small, poorly fitted or top-dose-only effect; note: potency is the fitted concentration of half-maximal effect; nearly all actives have a fitted effect of over 55% in size
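Hydroperoxide formation by human 12-lipoxygenase from 40 uM arachidonic acid was followed colorimetrically via ferric-xylenol orange complex, using the 573/405 nm absorbance ratio. Enzyme concentration was 150 nM, with 30 min reaction at room temperature.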
Active calls of the source: *; ? = inconclusive; / = no result shown; [ ] = dose if it differs, or a comment. Compounds with a hit are over-represented: about 10% of the library has one in this group of screens. Unless noted, calls come from the whole dose curve; as a rule, active = well fitted inhibition curve with a large enough effect (not every such curve was filed as active); inconclusive = small, poorly fitted or top-dose-only effect, or another doubt; inactive = no such curve, though single readings can be large or run the other way. Unless noted, % is set by controls: 0 for no effect and ±100 for the full control effect.

SMILES | PNC assembly inh | Lamin A splicing | HPGD block | ALDH1A1 inh | 12-hLO inh
CCOc1ccc(N2CC(NC(=O)c3ccco3)CC2=O)cc1 (centres undefined) | / | 10%[46 µM] | / | / | /
CSc1cccc(NC(=O)C2CCN(S(=O)(=O)c3ccc4c(c3)CCCN4C(=O)C3CCC3)CC2)c1 | / | -8%[46 µM] | / | / | /
CCOc1ccc(/C=C2\SC(=S)N(CC(=O)N(CCO)C(C)(C)C)C2=O)cc1 | / | -10%[46 µM] | / | -11% | /
CCOc1ccc(-c2cc3c(=O)n(CC(=O)NCc4ccc(Cl)cc4)ccn3n2)cc1 | / | -1%[46 µM] | / | / | /
O=C(CCc1ccccc1)NC(NC(=S)Nc1cccc(Cl)c1)C(Cl)(Cl)Cl (centres undefined) | -119* | -3% | -22% | ? | -1%
Cc1c(C(=O)O)sc2ncnc(N3CCCCC3C)c12 (centres undefined) | ? | -13% | 18µM* | 2% | 8%
O=C(NCc1ccco1)c1ccc(S(=O)(=O)N2CCCCC2)cc1 | / | -9%[46 µM] | / | -8% | /
CCc1n[nH]c(=S)n1/N=C/c1ccccc1OCc1ccc(Cl)cc1 | / | / | / | 7% | /
CC(C)(C)c1cnnn1-c1ccc(C(=O)CCl)cc1 | ? | -15% | 14µM* | 0.71µM* | -1%
COc1ccc(CCNC(=O)CSc2ccsc2[N+](=O)[O-])cc1OC | / | / | / | -12% | /
CCOC(=O)c1c(C)oc2c1c(CN1CCN(CCO)CC1)c(O)c1ccccc12 | / | 13%[9.22 µM] | / | 0.35µM* | /
O=C(NCc1ccccc1)c1cc(-c2ccncc2)nc2ccc(S(=O)(=O)N3CCOCC3)cc12 | 13 | 3% | -22% | 0.79µM* | 1%
COc1ccc(S(=O)(=O)N2N=C(c3ccc(NS(C)(=O)=O)cc3)CC2c2ccco2)cc1 (centres undefined) | / | 9%[9.22 µM] | / | 22µM* | /
CC(C)C(N)C(=O)NC(Cc1c[nH]c2ccccc12)C(=O)O (centres undefined) | / | -6% | -2% | -2% | -4%
O=c1oc(-c2ccccc2Cl)nc2ccsc12 | ? | 5% | -18% | -12% | 5%
CC(=O)Nc1ccc(NC(=O)C/C(C)=N/NC(N)=S)cc1 | / | 0%[46 µM] | / | 22µM* | /
COc1ccccc1-c1ccc2ncnc(NC3CC3)c2c1 | / | ? | / | -4% | /
Cc1ccc(-n2nnnc2-c2ccccc2)cc1 | / | / | / | -1% | /
CC(C)(C)OC(=O)N[C@@H](Cc1ccccc1)c1nnc(S(=O)(=O)Cc2cccc(F)c2)o1 | -107* | 29% | 4µM* | ? | -13%
CCOC(=O)CSc1nc2ccc(NC(=O)c3ccccc3)cc2s1 | / | -22%[46 µM] | / | / | /
Cc1ccc(S(=O)(=O)NNc2nc3ccccc3nc2C(F)(F)F)cc1 | -7 | 7% | 3.2µM* | 7.1µM* | ?
O=C(C[n+]1ccc(/C=N/O)cc1)NC1CCCCC1 | / | / | / | 10% | /
Cc1ccc(C)c(/C(=N\N=C(N)N)C2CC2)c1 | / | / | -5% | 5%[13.5 µM] | 2%[11.4 µM]
CCC1=Nc2ccccc2NC2=C1C(=O)CCC2 | -29 | 8% | -20% | 11µM* | -20%
O=C(COC(=O)c1c2c(nc3ccccc13)CCCC2)Nc1ccc2c(c1)OCO2 | ? | ? | -21% | 8.9µM* | -29%
SMILES | PNC assembly inh | Lamin A splicing | HPGD block | ALDH1A1 inh | 12-hLO inh
CC(=O)N1CCCc2cc(S(=O)(=O)N3CCC(C(=O)Nc4ccc(C)cc4Cl)CC3)ccc21 | / | 10%[46 µM] | / | / | /
Cc1ccc(S(=O)(=O)Nc2ccc(O)c3ncccc23)cc1 | / | / | / | 1.3µM* | /
Cc1c(C(=O)NN)[nH]c2ccc([N+](=O)[O-])cc12 | / | -13%[46 µM] | / | 7.9µM* | /
COCCN1C(=O)/C(=C/c2ccc(OCc3ccc(C(=O)O)cc3)c(OC)c2)SC1=Nc1ccccc1 | 39 | 9% | -8% | 1.1µM* | 3%
Cc1ccc(C2CC(=O)N3CN(Cc4ccco4)CSC3=C2C#N)cc1 (centres undefined) | 8 | 10% | 16µM* | 11µM* | -22%
COc1ccc(CSc2nnc(C)n2N)cc1Br | ? | 3% | -5% | 15% | 0%
O=C(/C=C/c1ccco1)N1CCN(S(=O)(=O)/C=C/c2ccccc2)CC1 | / | / | / | 7.9µM* | /
CN(C)c1ccc(/C=N/O)cc1 | / | / | / | -1% | /
CC(C)NC(=O)c1sc2ncccc2c1-n1cccc1 | / | 5%[46 µM] | / | / | /
COc1ccc(CCNc2ccc(C)cc2)cc1 | -25 | -1% | -9% | -7% | 5%
Cc1ccc(OCC(=O)Nc2ccc3nc(SCC(=O)N4CCCC4)sc3c2)cc1C | / | 5%[46 µM] | / | / | /
O=C(C(=O)N1CCOCC1)c1cn(CC(=O)N2CCc3ccccc3C2)c2ccccc12 | / | 4%[46 µM] | / | 20µM* | /
O=C(NCCc1c[nH]c2ccccc12)C(=O)NCC1OCCCN1S(=O)(=O)c1cccs1 (centres undefined) | / | / | / | 25µM* | /
Cc1noc(C)c1C(=O)Nc1sc2c(c1C(N)=O)CCC2 | -23 | 0% | ? | ? | -3%
CC(C)(C)N=C1NN=C(c2cc3ccccc3o2)CS1 | 0 | ? | / | 22µM* | -6%
CC[C@]1(O)C[C@H]2CN(CCc3c([nH]c4ccccc34)[C@](C(=O)OC)(c3cc4c(cc3OC)N(C)[C@@H]3[C@](O)(C(=O)OC)[C@H](OC(C)=O)[C@]5(CC)C=CCN6CC[C@]43[C@@H]65)C2)C1 | / | / | / | / | -12%
COCCN(C(=O)Cn1nnc2ccccc21)C(C(=O)NC1CCCC1)c1ccc(OC)cc1OC (centres undefined) | -88* | -14% | 1% | -2% | 2%
Cc1sc2ccc3sccc3c2[n+]1C | / | -8%[46 µM] | / | -98% | /
COc1ccccc1NC(=S)NNC(=S)Nc1ccc(OC(F)F)cc1 | 14 | -19% | -19% | 7.1µM* | -7%
C=C(C)CC1(NC(C)c2ccccc2)CCCCC1 (centres undefined) | -109* | -1% | 1% | 7% | -1%
COc1ccc(C/C(N)=N/OC(C)=O)cc1OC | ? | ? | 0% | 10% | 4%
Cc1ccc2nc(NC(=O)CSc3nccn3Cc3ccccc3)sc2c1 | / | -8%[46 µM] | / | / | /
CC(=O)NCCc1ccc(O)c(O)c1 | / | ? | ? | 28µM* | -2%
Cc1ccccc1-n1nnnc1SCC(=O)NCC1CCCO1 (centres undefined) | / | / | / | 5.6µM* | /
COC(=O)c1ccc(OCC2c3cc(OC)c(OC)cc3CCN2C(=O)C(C)C)cc1 (centres undefined) | / | 6%[46 µM] | / | / | /
O=C(NCCN1CCOCC1)c1cc2sccc2n1Cc1ccc(Cl)cc1 | ? | -10% | 16µM* | ? | -2%
CCCc1cc(C(=O)Nc2ccccc2SC)no1 | 24 | -5% | 22µM* | ? | -4%
CN(Cc1c(C(=O)N(C)Cc2ccccc2)nc2ccccn12)CC1Cc2ccccc2O1 (centres undefined) | / | ? | / | 14µM* | /
CN(Cc1ccccc1)S(=O)(=O)c1ccc2c(c1)NC(=O)CC(=O)N2 | -2 | -6% | -13% | ? | -1%

Screening results: PubChem, National Center for Advancing Translational Sciences (NCATS)
